Reference: the supplement of paper PMC3545927
The list shows a part of the results. No count for the full screen is at hand.

B1: HC695 (peptide)
chain: CAFLATCINGAGNASASA
B2: HC293 (peptide)
chain: CALVGSATLCAGNASASA
B3: HC2433 (peptide)
chain: CARREVPCHRAGNASASA
B4: FS-2136 (peptide)
chain: CAREPRLVGGAGNASASA
B5: HC696 (peptide)
chain: CAATCINGVCAGNASASA
B6: FS-1293 (peptide)
chain: CATRRRTPRPAGNASASA
B7: FS-638 (peptide)
chain: CAAAARRRRHAGNASASA
B8: FS-1621 (peptide)
chain: CAYRCRRPRHAGNASASA
B9: FS-917 (peptide)
chain: CARPGRLDRHAGNASASA
B10: HC911 (peptide)
chain: CAFVAPGERPAGNASASA
B11: FS-1589 (peptide)
chain: CAFQNRRARHAGNASASA
B12: FS-1170 (peptide)
chain: CASTRRRPRHAGNASASA
B13: HC307 (peptide)
chain: CAFSPRRHWTAGNASASA
B14: HC1568 (peptide)
chain: CAAAWETARHAGNASASA
B15: FS-1156 (peptide)
chain: CARHGRRRRHAGNASASA

Target: furin, P09958
Experiment: furin cleavage Z-score vs untreated control; higher = more cleavage, active = 3.5 or more, inactive = 1 or less, 8 variable residues between constant flanks
How it was run: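 Purified furin digested bead-held 8-mer peptide–cDNA fusions at 1:10 enzyme:substrate in 0.01 ml of 50 mM HEPES pH 7.5 with CaCl2 and NaCl for 7.5, 15 or 30 min. The cleavage Z-score compares sequencing counts of released DNA with furin-free reactions on a log scale, with lowess adjustment and median absolute deviation scaling.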

furin, P09958, sequence (P09958 whole entry): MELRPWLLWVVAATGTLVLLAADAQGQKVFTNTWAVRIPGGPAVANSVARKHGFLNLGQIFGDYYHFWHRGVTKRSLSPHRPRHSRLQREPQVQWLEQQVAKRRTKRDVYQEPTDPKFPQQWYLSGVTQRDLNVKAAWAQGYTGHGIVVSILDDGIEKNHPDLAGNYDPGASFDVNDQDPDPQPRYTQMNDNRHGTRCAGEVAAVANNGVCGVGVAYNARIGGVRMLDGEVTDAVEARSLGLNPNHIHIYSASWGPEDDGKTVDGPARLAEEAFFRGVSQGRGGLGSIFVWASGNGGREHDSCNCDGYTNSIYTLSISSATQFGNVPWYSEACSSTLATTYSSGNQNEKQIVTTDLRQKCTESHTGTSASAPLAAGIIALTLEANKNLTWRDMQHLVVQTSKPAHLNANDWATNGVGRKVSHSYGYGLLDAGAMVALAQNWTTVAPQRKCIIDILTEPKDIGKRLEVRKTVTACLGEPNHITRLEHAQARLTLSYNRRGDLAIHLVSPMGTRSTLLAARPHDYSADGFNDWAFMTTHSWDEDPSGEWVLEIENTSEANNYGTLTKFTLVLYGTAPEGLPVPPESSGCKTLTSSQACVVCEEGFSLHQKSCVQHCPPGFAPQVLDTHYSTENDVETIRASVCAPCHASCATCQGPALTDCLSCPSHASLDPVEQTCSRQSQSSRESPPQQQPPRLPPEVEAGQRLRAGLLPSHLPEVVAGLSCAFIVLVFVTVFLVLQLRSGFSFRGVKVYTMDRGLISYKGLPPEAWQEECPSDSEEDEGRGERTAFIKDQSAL

| Sequence | furin cleavage Z-score (7.5 min) | furin cleavage Z-score (15 min) | furin cleavage Z-score (30 min) |
| --- | --- | --- | --- |
| B1 | -1 (inactive) | -1.97 (inactive) | 0.404 (inactive) |
| B2 | -0.853 (inactive) | -0.387 (inactive) | -0.923 (inactive) |
| B3 | 0.899 (inactive) | 1.63 | 1.91 |
| B4 | -1.44 (inactive) | -0.28 (inactive) | 0.256 (inactive) |
| B5 | -1.44 (inactive) | -0.421 (inactive) | -0.171 (inactive) |
| B6 | -0.0603 (inactive) | -0.269 (inactive) | 0.573 (inactive) |
| B7 | 5.47 (active) | 5.84 (active) | 3.86 (active) |
| B8 | 0.22 (inactive) | 1.07 | 0.99 (inactive) |
| B9 | 1.02 | -0.871 (inactive) | 0.899 (inactive) |
| B10 | -1.27 (inactive) | -0.656 (inactive) | -0.848 (inactive) |
| B11 | 9.77 (active) | 11.1 (active) | 10.3 (active) |
| B12 | 4.52 (active) | 3.46 | 2.74 |
| B13 | 0.332 (inactive) | -0.669 (inactive) | -0.85 (inactive) |
| B14 | 0.137 (inactive) | 0.318 (inactive) | -0.358 (inactive) |
| B15 | 10.6 (active) | 11.5 (active) | 8.22 (active) |
